# Source: the OligoGym collection
# Biological target: ETS1
# Experiment: pooled miR-30 sensor sort-seq; sequence = guide strand
# Settings: shRNA
# Further: reference of the scale not given here.
row,Sequence,sensor-assay potency score (higher = more potent)
1,TAGCAAAGTAGTCATTCTGCAA,-0.233
2,TTTCACATCCTCTTTCTGCAGG,-0.259
3,TGAAAGTAGCTTTTAATGCTTG,-0.0896
4,TTTTCCGTCTTGATGATGGTGA,-0.268
5,TTCTTGTTTGATAGCAAAGTAG,-1.22
6,TTTCTTTGCTGCTTGGAGTTAA,-0.637

# Biological target: EYA3
# Experiment: as above
# Settings: shRNA
row,Sequence,sensor-assay potency score (higher = more potent)
1,TTGTGAGGTATAATCATTGGAT,-0.583
2,TTCTAATTCACTGTCTTGGGAA,-0.169
3,ATCACTGTTAGTCTGACCTGTG,0.133
4,TTTGGTAGCACTATAGATGTTC,0.549
5,TAATCCTGGTTTGAGATGCTGG,-0.375
6,TTGCTCTCCTGATTCCTGCATC,-0.293
7,TAGATTTCTCTCACTTTCCGGT,0.197
8,TTTTCCTGGACTGATCATCAGT,-0.683
9,TTGAGTCTGCTGTAGTGTCTGG,-0.331
10,TTAATCTCTGCAGTGCTTCCTT,0.585
11,TTAGTCTGACCTGTGACTCCAA,-0.459
12,TATAATCATTGGATGAGCGAGG,-0.793
13,TTGACTTATAGTTTGCTCTCCT,0.627
14,TAGTTTGCTCTCCTGATTCCTG,-0.14
15,TAGTCCATATAGGAGAACCTTG,-1.31
16,TCTGGTATTGAGTCTGTCCAGG,-0.468
17,TTTCTTCCATTGTTAAACCTGA,-0.4
18,TAGTGTCTGGTATTGAGTCTGT,-0.308
19,TAGTCTGACCTGTGACTCCAAA,-0.964
20,TTTACTTGGTGTAGTCTGGGAC,-0.478
21,TTGCTAGTCATGTTTTTCCTGG,-0.514
22,TTCTGCTCTTAATCTCTGCAGT,-0.462
23,TTTAATGCAGTTCCTAACCAGG,-1.16

# Biological target: F2R
# Experiment: as above
# Settings: shRNA
row,Sequence,sensor-assay potency score (higher = more potent)
1,TTTCAGGATGAACACAACGATG,-1.75
2,TTTCTGGCCAATCTGTGTCTGA,-0.414
3,TAACACCGTCATCTCGTCCTGT,-0.174
4,TACACCACAGCCAGAAACCGGT,-0.606
5,TTCCTGAGAAGAAATGACCGGG,0.496
6,TTCAGGGCTAAACTCTACCAAC,-1.3
7,TTACACATACATCACACTCTAT,-0.0427
8,AAACACTAGAACTTCTACGCAC,0.254
9,TAGGATATCACATTCTGCTTTG,-0.448
10,TACACATACATCACACTCTATG,-1.1
11,TTAATAACTTAAACCTTGCCGT,0.203
